Among the data in PubChem BioAssay (NCI) are growth values, retold here.

Where “and” joins values, the source holds several entries; their conditions need not be identical. Equal values may be shown once. The panel holds about 83,000 compounds, 20% with a hit somewhere; the sample as a whole holds those more often.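 Method: cells in 96-well plates; compound added at one concentration; 48 h incubation; percent growth measured; values under 10 scored active.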 Calls of active or inactive are those of the source.

The test system of the assay is MDA-MB-468 breast. In words: NCI-60 one-dose screen, 48 h (100 = growth as untreated, 0 = no growth, -100 = all killed). To be noted: 10 µM unless noted.
Regarding `COc1cccc(-c2nn(-c3ccccc3)cc2-c2ccnc(N3CCOCC3)c2)c1`, the growth is 69.2% (inactive).

With `Cc1nc2ccccc2c(=O)n1-c1cccc(OCc2cn(-c3cccc(O)c3)nn2)c1`, the growth was 87.7% (inactive). Under `O=C1[C@H]2Cc3c([nH]c4ccccc34)[C@H](c3ccc(Cl)cc3)N2C(=O)CN1C1CCN(CC2CCCCC2)CC1` stands 62.7% (inactive); under `O=C(/C=C\c1ccc(O)cc1)c1ccccc1`, 97.4% (inactive).

For `O=C(NC1CCN(Cc2ccccc2)CC1)c1cc(-c2cccnc2)nc2ccc(Cl)cc12`, the growth is 54.7% (inactive). Under `N#Cc1c(NC(=O)c2ccccc2C(F)(F)F)sc2c1CCC(=O)C2` stands -0.286% (active). The value for `CCOC(=O)c1c(NS(=O)(=O)c2ccc(C)cc2)sc2c1CCC1(C2)OCCO1` was 87.6% (inactive).

Take `CCN1C(=O)N(CC)C2C1NC(=S)N2/N=C/C=C/c1ccccc1OC` (stereo not given): the growth was -0.348% (active).

Consider `C=C1C(=O)O[C@H]2[C@H]1CC/C(COC(=O)CCCC(=O)OC/C1=C/CC[C@@]3(C)O[C@H]3[C@H]3OC(=O)C(=C)[C@@H]3CC1)=C\CC[C@@]1(C)O[C@@H]21`, for which the growth was -19.1% (active). The value for `C#C[C@]1(O)CC[C@H]2[C@@H]3CC=C4c5sc(C6CC6)nc5CC[C@]4(C)[C@H]3CC[C@@]21C` was 68.4% (inactive); that for `CCCC[N+](C)(N)CCCC` was 106% (inactive). Under `COc1cc(NS(C)(=O)=O)ccc1Nc1c2ccc(Cl)cc2nc2c(OC)cccc12` stands -34.1% (active); under `Nc1nc(N)c(NC(=O)CNc2ccc(C(=O)O)cc2)c(N)n1`, 98.6% (inactive); under `CCN(CC)CCCN1C(=O)c2c(c(C)c3c(oc4cc(O)ccc43)c2C)C1=O`, 102% (inactive). With `CC(C)(C)c1ccc(CCO)cc1`, the growth is 124% (inactive). The value for `N#CCC1=NC(c2cccs2)=Nc2ccccc2S1` was 82.2% (inactive); that for `CN(C)CCCn1c2c(c3cnccc3c1=O)C(=O)c1ccccc1-2` was -1.59% (active).

Regarding `CSC(SC)=C(C#N)c1nc2ccccc2s1`, the growth was 43.8% (inactive). Under `Clc1ccc(/C=C/c2ccccn2)cc1` stands 38.3% (inactive).

For the molecule `CCCCCCCCCCCCNC(=O)[C@H]1CSC(c2cc(Br)cs2)N1` (stereo not given in full), the growth is -48.7% (active). As for `Cc1ccc(C(=O)NCCNc2nccc(-c3c(-c4cccc(F)c4)nc4sccn34)n2)cc1`, the growth was 38.7% (inactive).

Regarding `N#CCNc1ccc(C(=O)O)cc1`, the growth is 92.8% (inactive).

With `Cc1ccc(-c2cc(-c3ccc(C)cc3)nc(N3CCN(CCNc4ccnc5cc(Cl)ccc45)CC3)n2)cc1`, the growth was 36.4% (inactive). The value for `Cc1ccc2nc(N)nnc2c1` was 102% (inactive); that for `N#C/C(=C\c1ccc(-c2ccccc2)o1)c1nc(-c2ccco2)cs1` was -32.4% (active). Regarding `C=C1C(=O)O[C@H]2[C@H]1CC/C(COC(=O)NCCCCCCCCNC(=O)OC/C1=C/CC[C@@]3(C)O[C@H]3[C@H]3OC(=O)C(=C)[C@@H]3CC1)=C\CC[C@@]1(C)O[C@@H]21`, the growth is -46.1% (active). The value for `C#Cc1cccc(Nc2nc(Cl)nc3cc(NC(=O)CCl)ccc23)c1` was -71% (active); that for `CC(CN1CCN(CCOCCO)CC1)CN1c2ccccc2Sc2ccc(Cl)cc21` (stereo not given) was 40.9% (inactive); that for `CN(C)CCSC1=Nc2ccc(Cl)cc2C(c2ccccc2Cl)N(C)C1` (stereo not given) was 58.4% (inactive). The value for `COc1ccc2nc(N=Nc3c(O)ccc4ccccc34)sc2c1` was 25.3% (inactive). As to `C=C1C(=O)O[C@H]2[C@H]1CC/C(COC(=O)NC1CCC(O)CC1)=C\CC[C@@]1(C)O[C@@H]21` (stereo not given in full), the growth was 37% (inactive) and 31.7% (inactive). The value for `CCN(CC)Cc1cc(C=C2C(=O)NC(=S)NC2=O)cc(OC)c1O` was 108% (inactive); that for `O=C(/C=C/Nc1ccc(S(=O)(=O)O)cc1)c1ccc(F)cc1` was 95.8% (inactive). As for `Clc1ccc2c(NCCCN3CCOCC3)c3oc4ccc(Cl)cc4c3nc2c1`, the growth was 44.2% (inactive).

Consider `C=CCNc1ccc2c3c(cccc13)C(=O)N(CC=C)C2=O`, for which the growth was 60.3% (inactive). Under `COc1ccc(OC)c(/C=C/C(=O)c2c(C)nc3ccccc3c2/C=C/c2ccccc2)c1` stands 60.5% (inactive); under `O=C(CCC(=O)OC1CCCC1)OC1CCCC1`, 100% (inactive). Regarding `NC1=NC(SCc2ccccc2CCl)c2ncn(Cc3ccccc3CCl)c2N1` (stereo not given), the growth is -33.2% (active). The value for `COc1cc(CNC(=O)C2CSC3(C)c4ccccc4C(=O)N23)cc(OC)c1OC` (stereo not given) was 89.6% (inactive). In the case of `COc1ccc(-c2nnc(-c3c(-c4ccccc4)nc4ncccn34)o2)cc1OC`, the growth was 99.1% (inactive).
